Measurements as given in PubChem BioAssay (NCI).
Compounds without any hit were thinned out: in the full panel of roughly 83,000, 20% have a hit.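 For each line, cells grew in 96-well plates with the test compound present at a single concentration for 48 hours.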 Activity calls are given as the source filed them. The calls were made as follows: active = growth percent below 10; inactive = the rest.

What was measured:
Test in all cases: NCI-60 one-dose screen, 48 h (100 = growth as untreated, 0 = no growth, -100 = all killed)
SK-MEL-2 melanoma = conditions: 10 µM unless noted
SN12C renal = conditions: 10 µM unless noted
UO-31 renal = conditions: 10 µM unless noted
TK-10 renal = conditions: 10 µM unless noted
ACHN renal = conditions: 10 µM unless noted
A498 renal = conditions: 10 µM
HL-60(TB) leukemia = conditions: 10 µM unless noted
CCRF-CEM leukemia = conditions: 10 µM unless noted
MOLT-4 leukemia = conditions: 10 µM unless noted
SR leukemia = conditions: 10 µM unless noted
RPMI-8226 leukemia = conditions: 10 µM unless noted
OVCAR-8 ovarian = conditions: 10 µM unless noted
OVCAR-5 ovarian = conditions: 10 µM unless noted
OVCAR-4 ovarian = conditions: 10 µM unless noted
SK-OV-3 ovarian = conditions: 10 µM unless noted
IGROV1 ovarian = conditions: 10 µM unless noted
OVCAR-3 ovarian = conditions: 10 µM unless noted
HS 578T breast = conditions: 10 µM unless noted
CAKI-1 renal = conditions: 10 µM unless noted

Measured: growth

COc1ccc([As]=[As]c2ccc(OC)c(NCS(=O)(=O)O)c2)cc1NCS(=O)(=O)O (stereo unspecified)
inactive: SK-MEL-2 melanoma 23.9% | SN12C renal 12.4% | UO-31 renal 25.7% | ACHN renal 46.6% | A498 renal 20.9% | OVCAR-8 ovarian 44% | OVCAR-5 ovarian 63.8% | OVCAR-4 ovarian 14.9% | SK-OV-3 ovarian 91.6%
active: TK-10 renal -16.2% | HL-60(TB) leukemia -7.43% | CCRF-CEM leukemia -13.9% | MOLT-4 leukemia -0.189% | SR leukemia -1.51% | RPMI-8226 leukemia -13% | IGROV1 ovarian 5.53% | OVCAR-3 ovarian 9.01% | HS 578T breast 6.44%

CC12CCC3C(CCC4Cc5[nH]c6ccccc6c5CC43C)C1CCC2O (stereo unspecified)
active: CCRF-CEM leukemia 8.61% | RPMI-8226 leukemia -20% | OVCAR-3 ovarian -28.3% | HS 578T breast -8.19%
inactive: SK-MEL-2 melanoma 67.2% | SN12C renal 42.8% | UO-31 renal 56.9% | TK-10 renal 57.3% | ACHN renal 48.3% | CAKI-1 renal 45.1% | A498 renal 31.8% | MOLT-4 leukemia 21.6% | OVCAR-8 ovarian 36.9% | OVCAR-5 ovarian 122% | OVCAR-4 ovarian 51.8% | SK-OV-3 ovarian 29.5% | IGROV1 ovarian 50.8%

C[C@]12C[C@@H](CO)[C@H](O)C[C@@H]1CC[C@@H]1[C@@H]2CC[C@]2(C)[C@@H](O)CC[C@@H]12
inactive: SK-MEL-2 melanoma 86% | SN12C renal 106% | UO-31 renal 89.6% | TK-10 renal 103% | ACHN renal 101% | CAKI-1 renal 94.1% | A498 renal 95.1% | HL-60(TB) leukemia 71% | MOLT-4 leukemia 85.8% | SR leukemia 79.4% | RPMI-8226 leukemia 91.9% | OVCAR-8 ovarian 96.8% | OVCAR-5 ovarian 104% | OVCAR-4 ovarian 105% | SK-OV-3 ovarian 106% | IGROV1 ovarian 105% | OVCAR-3 ovarian 101%

CCN1C(=O)C(=C/C=C/c2ccccc2)C(=O)N(CC)C1=O
inactive: SK-MEL-2 melanoma 99.9% | SN12C renal 75.8% | UO-31 renal 70.1% | TK-10 renal 94.3% | ACHN renal 70.3% | CAKI-1 renal 87.8% | A498 renal 94.3% | RPMI-8226 leukemia 61% | OVCAR-8 ovarian 54% | OVCAR-5 ovarian 107% | OVCAR-4 ovarian 111% | SK-OV-3 ovarian 103% | IGROV1 ovarian 84.5% | OVCAR-3 ovarian 42.6% | HS 578T breast 91.2%
active: CCRF-CEM leukemia -14.1% | MOLT-4 leukemia 6.92% | SR leukemia -6.58%

CC1=C(CCCOC(=O)CN)C2=C(C)C3(CC3)[C@@](C)(O)C(=O)C2=C1
inactive: SK-MEL-2 melanoma 102% | SN12C renal 81.3% | UO-31 renal 73.3% | TK-10 renal 102% | ACHN renal 97.4% | A498 renal 94.7% | HL-60(TB) leukemia 75.2% | CCRF-CEM leukemia 81.1% | MOLT-4 leukemia 84.5% | SR leukemia 94.7% | OVCAR-8 ovarian 73.8% | OVCAR-5 ovarian 114% | OVCAR-4 ovarian 85% | SK-OV-3 ovarian 51.3% | IGROV1 ovarian 32.8% | OVCAR-3 ovarian 101% | HS 578T breast 93.9%

C=CCCCN=C=S
inactive: SK-MEL-2 melanoma 56% | SN12C renal 60.1% | UO-31 renal 70% | TK-10 renal 69.1% | ACHN renal 77.9% | CAKI-1 renal 83.3% | A498 renal 76% | CCRF-CEM leukemia 50.1% | MOLT-4 leukemia 40.7% | SR leukemia 27% | RPMI-8226 leukemia 49% | OVCAR-8 ovarian 89.6% | OVCAR-5 ovarian 86.9% | OVCAR-4 ovarian 88.8% | SK-OV-3 ovarian 70.7% | IGROV1 ovarian 72% | OVCAR-3 ovarian 57.8% | HS 578T breast 98%

Nc1ccc(OCCNS(=O)(=O)c2cccc(S(=O)(=O)F)c2)c(Cl)c1
inactive: SK-MEL-2 melanoma 88.9% | SN12C renal 102% | TK-10 renal 102% | ACHN renal 96.2% | CAKI-1 renal 86.8% | HL-60(TB) leukemia 98.1% | CCRF-CEM leukemia 93.5% | MOLT-4 leukemia 76.2% | SR leukemia 93.3% | OVCAR-8 ovarian 115% | OVCAR-5 ovarian 102% | OVCAR-4 ovarian 64.1% | SK-OV-3 ovarian 87.1% | IGROV1 ovarian 97.3% | OVCAR-3 ovarian 110% | HS 578T breast 93.6%
active: UO-31 renal -13.3%

CC12CC(=O)C3(SC#N)C(CCC4=CC(=O)CCC43C)C1CCC2=O (stereo unspecified)
inactive: SK-MEL-2 melanoma 125% | SN12C renal 85% | UO-31 renal 39% | TK-10 renal 81.4% | ACHN renal 49.2% | CAKI-1 renal 93.5% | A498 renal 95.3% | HL-60(TB) leukemia 43.2% | MOLT-4 leukemia 22.2% | SR leukemia 86.1% | OVCAR-8 ovarian 89.6% | OVCAR-5 ovarian 103% | OVCAR-4 ovarian 73.8% | SK-OV-3 ovarian 109% | IGROV1 ovarian 99.2% | OVCAR-3 ovarian 42.1%

C=C1C[C@](OC)([C@H](O)C(=O)N[C@@H](OC)[C@@H]2C[C@@H](O)C(C)(C)[C@@H](C[C@@H](COC)OC)O2)O[C@H](C)[C@@H]1C
active: SK-MEL-2 melanoma -64.8% | SN12C renal -29.9% | UO-31 renal -61.7% | TK-10 renal -36% | ACHN renal -84.6% | CAKI-1 renal -39.7% | A498 renal -87.1% | CCRF-CEM leukemia -24.3% | MOLT-4 leukemia -51.7% | SR leukemia -39.2% | RPMI-8226 leukemia -72.5% | OVCAR-8 ovarian -20.8% | OVCAR-5 ovarian -29.8% | OVCAR-4 ovarian -38.4% | SK-OV-3 ovarian -9.43% | IGROV1 ovarian -66.8% | OVCAR-3 ovarian -43.9% | HS 578T breast -46.2%
